Source: PubChem BioAssay
Shown are actives, neighbours in structure and some others; about 2.3% of the full set was active somewhere.
SIRT5 inh = blocks human SIRT5 desuccinylation of peptide. inhibition, % at 15 µM. AID 652115. Purified SirT5, succinyl-peptide AMC, trypsin-coupled fluorescence. hit rate 1.1% among 330,000. Q9NXA8; in the data active means inhibition above about 15%
Target sequence (Q9NXA8 whole entry, looked up): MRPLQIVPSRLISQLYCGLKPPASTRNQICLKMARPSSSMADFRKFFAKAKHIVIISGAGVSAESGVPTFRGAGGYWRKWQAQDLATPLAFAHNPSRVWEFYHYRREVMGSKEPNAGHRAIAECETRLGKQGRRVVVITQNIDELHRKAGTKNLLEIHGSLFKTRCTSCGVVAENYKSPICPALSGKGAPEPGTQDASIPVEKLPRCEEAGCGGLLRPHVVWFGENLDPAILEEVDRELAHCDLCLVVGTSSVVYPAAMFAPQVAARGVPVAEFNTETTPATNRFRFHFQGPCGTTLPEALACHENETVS
DENV2 CPE = inhibitors of DENV2 cytopathic effect. CPE inhibition, % at 9.99 µM. hit rate 1.7% among 350,000. AID 651640. DENV2-infected cells, cytopathic effect rescue, plate reader; in the data active means CPE inhibition above about 20%, passing the limit was not always enough; tested in BHK-21 cells;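 further: 0% = median of neutral control wells and 100% = median of positive control wells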
PDI inh = inhibitors of human protein disulfide isomerase | PDI insulin aggregation turbidity, A650, 90 min | inhibition, % at 10 µM | hit rate 0.052% among 350,000 | P07237;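 active means mean inhibition across replicates of 30% or more, whatever share of single replicates reach that level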
ERp5 inh = inhibitors of human ERp5. Q15084. ERp5 insulin aggregation, absorbance 650 nm, 90 min. inhibition, % at 9.99 µM. hit rate 0.05% among 350,000;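 active means mean replicate inhibition above about 25%, with every replicate also reaching it, limit read from the data, passing the limit was not always enough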
Rtt109 Vps75 = C. albicans Rtt109 histone acetyltransferase inhibition | Q5AAJ8 | purified Rtt109/Vps75, ThioGlo CoA-SH fluorescence, 4 h | inhibition, % at 34.9 µM | hit rate 0.16% among 330,000 | AID 540336;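 active means inhibition of at least 50% in every replicate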
Target sequence (Q5AAJ8 whole entry, looked up): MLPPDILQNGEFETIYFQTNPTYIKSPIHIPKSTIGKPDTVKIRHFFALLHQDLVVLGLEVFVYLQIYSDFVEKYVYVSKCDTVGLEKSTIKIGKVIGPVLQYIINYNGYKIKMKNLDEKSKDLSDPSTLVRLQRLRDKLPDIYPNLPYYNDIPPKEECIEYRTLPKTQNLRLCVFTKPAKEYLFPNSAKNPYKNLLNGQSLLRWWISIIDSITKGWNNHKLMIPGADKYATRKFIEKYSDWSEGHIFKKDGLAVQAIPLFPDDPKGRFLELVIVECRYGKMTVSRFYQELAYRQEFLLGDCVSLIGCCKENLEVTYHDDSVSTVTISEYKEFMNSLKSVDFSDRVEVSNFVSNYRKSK
Starred values were filed as active, the others as inactive; / = not tested or not shown.

SMILES	SIRT5 inh	DENV2 CPE	PDI inh	ERp5 inh	Rtt109 Vps75
CO[C@@H](CN(C)C(=O)c1ccc2c(c1)OCO2)[C@@H](C)CN([C@H](C)CO)S(=O)(=O)c1ccc(C)cc1	-12.9	-2.7	/	2.7	/
CN(C)S(=O)(=O)N1CCC(Oc2ccc(C(=O)N3CCCCCC3)cc2)CC1	/	5.4	-16.4	0.8	/
COc1ccc(NC(=O)N[C@@H]2CC[C@@H](CCNC(=O)Cc3ccncc3)O[C@H]2CO)cc1	-0.4	-2.1	/	2.6	/
Cc1ccc(S(=O)(=O)Nc2cccc3c2O[C@@H](CN(C)S(=O)(=O)c2ccc(Cl)cc2)[C@@H](C)CN([C@H](C)CO)C3=O)cc1	9.2	-2.4	/	-2.5	/
O=C(CN1C(=O)C2C3CC(C(Br)C3Br)C2C1=O)Nc1ccc(C(=O)O)cc1 (configuration not stated)	23.1*	2.3	3.5	1.3	-6.2
O=C(O)c1ccccc1	-1.2	110.1*	/	-1.0	-0.9
O=C(NCc1ccccn1)C1CCC(=O)N(Cc2ccc(Cl)cc2)C1 (configuration not stated)	37.5*	10.0	11.8	3.0	0.7
COc1ccc(NC(=O)Nc2ccc3c(c2)C(=O)N([C@H](C)CO)C[C@H](C)[C@H](CN(C)C(=O)Nc2ccc(C(F)(F)F)cc2)OCCCC[C@H](C)O3)cc1	3.4	47.8*	/	-1.8	/
C[C@H](CO)N1C[C@H](C)[C@@H](CN(C)Cc2ccc(Cl)c(Cl)c2)Oc2ccc(NC(=O)CCC(F)(F)F)cc2CC1=O	20.3*	-2.4	/	-5.4	/
CCCCCc1c(-c2ccc(Cl)cc2)ncn1CCc1ccccc1OC	/	21.1*	/	-4.1	/
C[C@H]1CN([C@@H](C)CO)C(=O)c2cc(NC(=O)C3CC3)ccc2O[C@H]1CN(C)C(=O)NC1CCCCC1	-0.7	1.3	/	5.7	/
COc1ccc(CN2C(=O)C(CC(=O)NCCc3ccccn3)CC(C(=O)N3CCOCC3)=C2C)cc1 (configuration not stated)	21.1*	-6.6	/	4.2	/
Cc1noc(C)c1S(=O)(=O)Nc1ccc2c(c1)C(=O)N([C@H](C)CO)C[C@H](C)[C@@H](CN(C)Cc1ccc(Cl)c(Cl)c1)OCCCC[C@@H](C)O2	1.9	-0.5	/	-10.4	/
COc1ccccc1NC(=O)C(C)OC(=O)C1CCN(S(=O)(=O)c2ccccc2C(F)(F)F)CC1 (configuration not stated)	-3.0	54.1*	-8.2	1.6	-0.3
CCNC(=O)[C@@H]1[C@@H](CO)[C@@H]2Cn3c(ccc(-c4ccccc4)c3=O)[C@@H]2N1C(=O)C1CCC1	-17.2	0.9	/	-1.4	/
O=C(Nc1cccc(Cl)c1)N[C@@H]1CC[C@@H](CCNC(=O)C2CCCC2)O[C@@H]1CO	5.1	-11.5	/	-2.1	/
COc1ccc(NC(=O)N(C)C[C@@H]2Oc3c(NC(=O)Nc4ccc(F)cc4)cccc3C(=O)N([C@@H](C)CO)C[C@H]2C)cc1	6.0	34.4*	/	1.2	/
COc1ccc(NS(=O)(=O)c2cccs2)cn1	-1.4	23.6*	3.1	3.5	2.3
COc1ccc(S(=O)(=O)N(C)C[C@@H]2OCCCC[C@@H](C)Oc3ccc(NS(=O)(=O)c4ccc(F)cc4)cc3C(=O)N([C@H](C)CO)C[C@H]2C)cc1	18.0*	13.0	/	-3.0	/
CO[C@H]1CN(C)C(=O)c2cc(NC(=O)Nc3cc(F)ccc3F)ccc2OC[C@@H](C)N(C(=O)c2cnccn2)C[C@H]1C	/	17.8	/	-2.6	/
CO[C@@H]1CN(C)C(=O)c2ccc(NC(=O)Nc3ccccc3)cc2OC[C@@H](C)N(C(C)=O)C[C@@H]1C	2.4	51.1*	/	0.3	/
COc1ccc2c3c(n(C)c2c1)[C@H](CO)N(C)CC31CN(S(C)(=O)=O)C1	/	22.6*	/	/	/
CCNc1ccc(S(=O)(=O)NCCN(C)C)cc1[N+](=O)[O-]	-1.0	-2.3	-3.2	-5.4	3.1
CCOC(=O)CSc1nc(=O)n2ccc(C)cc2n1	31.2*	-1.5	1.5	5.6	0.1
COc1cccc(NC(=O)N(C)C[C@@H]2OCc3ccccc3-c3ccccc3C(=O)N([C@@H](C)CO)C[C@@H]2C)c1	-20.9	6.5	/	1.5	/
SMILES	SIRT5 inh	DENV2 CPE	PDI inh	ERp5 inh	Rtt109 Vps75
O=C(NCC[C@@H]1CC[C@H](NS(=O)(=O)c2ccc(Cl)cc2)[C@H](CO)O1)Nc1ccc(F)cc1	-8.2	-1.7	/	/	/
O=C(C[C@H]1C[C@@H]2c3cc(NC(=O)CC4CC4)ccc3O[C@@H]2[C@@H](CO)O1)NCc1ccccn1	5.6	9.3	/	2.7	/
O=C(NCc1ccccc1F)C1CCC(=O)N(Cc2ccc(Cl)cc2)C1 (configuration not stated)	-0.3	1.1	9.2	-0.8	7.7
COc1cccc(NC(=O)N(C)C[C@@H]2Oc3cc(/C=C/c4ccccc4)ccc3S(=O)(=O)N([C@H](C)CO)C[C@@H]2C)c1	2.0	-1.1	/	5.3	/
CO[C@H]1CN(C)C(=O)c2cc(NS(=O)(=O)CC(F)(F)F)ccc2OC[C@@H](C)NC[C@H]1C	-3.6	-2.4	/	0.0	/
O=C(C[C@H]1C[C@@H]2c3cc(NS(=O)(=O)c4ccc(F)cc4)ccc3O[C@@H]2[C@H](CO)O1)NCc1cc(F)ccc1F	-0.7	-2.0	/	-0.8	/
CCCNC(=O)N1CC2(CN(S(=O)(=O)c3cccc(OC)c3)C2)c2c(n(C)c3cc(OC)ccc23)[C@H]1CO	/	40.6*	/	/	/
CCCCC(CC)C(=O)Oc1ccc(O)c(C(C)(C)C)c1 (configuration not stated)	19.2*	11.4	-2.9	-5.0	-7.8
COc1ccc(NC(=O)N2CCCCN3[C@H](CO)[C@@H](c4ccc(-c5ccccc5F)cc4)[C@@H]3C2)cc1	18.3*	-6.8	/	-0.2	/
O=C(N/N=C/C(Br)=C\c1ccccc1)c1cccs1	19.9*	2.6	4.1	0.1	/
COCCNC(=O)CN1C(=O)NC2(CCCCCC2)C1=O	16.9*	1.2	-1.0	4.1	8.2
O=C(Nc1cccc([N+](=O)[O-])c1)N1CCCc2ccccc21	0.4	-11.4	4.5	-10.8	-0.4
C[C@H](CO)N1C[C@H](C)[C@@H](CN(C)S(=O)(=O)c2ccccc2)Oc2ccc(NC(=O)Nc3ccc4c(c3)OCO4)cc2CC1=O	3.8	-2.6	/	-2.0	/
CC(=O)CSc1ccc(-c2nc3cc(C)c(C)cc3[nH]2)cn1	-1.7	26.6*	10.3	3.0	-12.6
O=C(NC[C@@H]1[C@H](c2ccccc2)[C@H](CO)N1CC1CC1)c1cccnc1	10.5	-5.5	/	1.1	/
Cc1ccc(Nc2ccc(C(=O)O)cc2[N+](=O)[O-])cc1	4.2	7.1	4.0	1.2	/
COCCCNC(=O)CCCn1c(=O)c2ccccc2n(Cc2cccc([N+](=O)[O-])c2)c1=O	2.8	5.6	1.3	-8.8	-3.1
CSc1ccccc1NC(=O)c1cc2c(=O)n3ccccc3nc2s1	-0.5	22.3*	9.6	5.7	-3.3
